Bioassay records deposited in PubChem by National Center for Advancing Translational Sciences (NCATS).
BAZ2B inh: BAZ2B (human) inhibition | Q9UIF8 | AlphaScreen BAZ2B-H3K14Ac peptide displacement | Potency, µM (series often up to 114 µM), without a hit: at the highest dose activity change, negative = inhibition, hits mostly inhibitors | hit rate 4.4% among 360,000 | AID 504333; also: % is scaled to controls: 0 for no effect and ±100 for the full control effect; nearly all actives have a fitted effect of over 60% in size
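BAZ2B 50 nM plus b-H3(5-23)K14Ac 50 nM, PBS pH 7.4/0.01% Tween-20, 30 min RT; compound added (max 110 uM), 30 min RT; streptavidin donor/Ni-chelate acceptor beads 10 ug/mL final, 20 min dark; AlphaScreen read.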
JMJD2A Tudor: inhibitors of human JMJD2A Tudor domain | O75164 | AlphaScreen JMJD2A-Tudor / H3K4me3 peptide binding | Potency, µM (series often up to 114 µM), for inactives: top-dose activity change, negative = inhibition, actives largely listed as inhibitors | hit rate 4.4% among 390,000 | AID 504339; also: % is scaled to controls: 0 for no effect and ±100 for the full control effect; nearly all actives have a fitted effect of over 50% in size
G9a block: inhibitors of human histone lysine methyltransferase G9a; Q96KQ7; G9a H3K9 monomethylation, AlphaScreen, 2 h; Potency, µM (highest dose often 102 µM), for inactives: at the highest dose activity, negative = inhibition, usual class: inhibitors; hit rate 8.8% among 350,000; also: % is scaled to controls: 0 for no effect and ±100 for the full control effect; nearly all actives have a fitted effect of over 75% in size
Target sequence (Q96KQ7 913-1193 limits assumed): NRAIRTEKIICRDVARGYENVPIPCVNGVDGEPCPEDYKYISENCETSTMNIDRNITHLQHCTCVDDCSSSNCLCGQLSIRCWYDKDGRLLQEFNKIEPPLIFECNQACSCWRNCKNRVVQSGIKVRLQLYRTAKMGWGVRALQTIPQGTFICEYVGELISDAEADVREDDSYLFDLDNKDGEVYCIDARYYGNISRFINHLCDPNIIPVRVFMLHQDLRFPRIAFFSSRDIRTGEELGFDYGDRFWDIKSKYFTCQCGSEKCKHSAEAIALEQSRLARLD
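Signal arises when biotinylated H3K9 peptide, once monomethylated, bridges streptavidin donor and antibody-captured acceptor beads. Enzyme at 20 nM was preincubated 15 min with test compounds; peptide 500 nM and SAM 20 uM then reacted for 2 h.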
L3MBTL1 inh: inhibitors of human L3MBTL1. hit rate 0.66% among 230,000. AID 485360. AlphaScreen L3MBTL1–H3K9me1 peptide binding. Q9Y468. Potency, µM (series often up to 57.1 µM), for the others: at the highest dose activity, negative = inhibition, hits mostly inhibitors; also: % is scaled to controls: 0 for no effect and ±100 for the full control effect; nearly all actives have a fitted effect of over 60% in size
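First, the protein-peptide complex forms for 30 min at room temperature (L3MBTL1 50 nM, biotinylated H3K9me1 peptide 75 nM). Next, compounds are pin-transferred and incubated 30 min. Finally, AlphaScreen beads are added and read after 30 min.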
HP1b binding inh: inhibitors of HP1-beta chromodomain binding to methylated histone tails; Potency, µM (top dose mostly 114 µM), for the others: top-dose activity change, negative = inhibition, actives largely listed as inhibitors; P83916; AID 540317; hit rate 0.56% among 390,000; AlphaScreen HP1-beta / biotin-H3K9me3 peptide binding; also: nearly all actives have a fitted effect of over 70% in size
Target sequence (P83916 whole entry, looked up): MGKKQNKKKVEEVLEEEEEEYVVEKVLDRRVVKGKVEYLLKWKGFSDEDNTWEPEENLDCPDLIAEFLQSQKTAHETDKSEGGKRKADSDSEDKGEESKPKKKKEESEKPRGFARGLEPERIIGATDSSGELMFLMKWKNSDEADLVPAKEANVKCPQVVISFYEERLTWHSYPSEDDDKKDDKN
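AlphaScreen: HP1-beta (50 nM) preformed 30 min with biotin-H3(1-18)K9me3 peptide (50 nM) in PBS pH 7.4, 0.01% Tween-20. Compound added for 30 min at RT, then streptavidin donor/nickel chelate acceptor beads (10 ug/mL) for 30 min.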
Numbers without * were called inactive; u = inconclusive; x = no result given; [ ] = another dose, or the depositor's remark. Sampled rows, rich in hits. Any-hit rate of the full collection: about 11%. Calls follow the shape of the dose curve; as a rule, active = well fitted inhibition curve with a large enough effect; inconclusive = small, poorly fitted or top-dose-only effect; inactive = no such curve, though single readings can be large or run the other way. Potency is read from the fitted curve at half-maximal effect.

SMILES | BAZ2B inh | JMJD2A Tudor | G9a block | L3MBTL1 inh | HP1b binding inh
CCCCn1cnc2c(c(CC#N)nn2-c2ccccc2)c1=N | x | -13.2% | x | x | 9.7%
O=C(NC1CCCCC1)N(Cc1nc2ccccc2c(=O)[nH]1)C1CCCCC1 | u | -4.7% | 28.2µM* | 11.5% | 18.5%
CC(NC(=O)Nc1cc(Cl)ccc1Cl)c1c(-n2cccc2)sc2c1CCCC2 (stereo unspecified) | -9.0% | -7.3% | -40.1%[59 µM] | x | 20.9%
Cc1sc2nc(C3CC3)nc(N3CCN(C(=O)c4ccc(Cl)cc4)CC3)c2c1C | u | 44.7µM* | 44.7µM* | x | 16.4%
Cn1c(N)nc2ccccc2c1=O | -2.8% | -4.1% | -4.5% | 4.4% | 25.9%
c1cn(CCCNc2ncnc3sc4c(c23)CCC4)cn1 | 12.6% | -22.6% | 3.8% | -9.7% | 10.5%
COc1ccc(-n2c(SCC(=O)N3CCCCC3C)nnc2-c2cccnc2)cc1 (stereo unspecified) | 15.9% | 4.4% | 39.8µM* | -0.4% | 58.2%
Cc1ccc(C)c(CN2C(=O)c3ccccc3S(=O)(=O)c3ccc(C(=O)N4CCN(c5ccccn5)CC4)cc32)c1 | u | -27.3% | u | x | 6.0%
Cc1cc2c(s1)c1cnn(Cc3ccc4ccccc4c3)c(=O)c1n2C | x | -19.2% | x | x | x
COc1ccc(S(=O)(=O)NCCC(=O)N2CCCN(C)CC2)cc1 | 10.4% | -6.4% | 16.6%[12.7 µM] | -3.2% | 25.1%
CC(NC(=O)/C(C#N)=C/c1ccc(Cl)c([N+](=O)[O-])c1)c1ccccc1 (stereo unspecified) | u | u | u | -11.8% | -8.3%
Cc1cc(NC(=O)CN2CCc3ccccc3C2)nc2c1c(=O)oc1ccccc12 | -5.4% | -22.0% | 28.2µM* | 0.9% | 39.5%
Cc1ccc(C)c(S(=O)(=O)N2CCN(CC(=O)Nc3ccc4c(c3)OCCO4)CC2)c1 | -7.3% | -23.2% | 4.0%[12.7 µM] | x | -7.1%
CCS(=O)(=O)Nc1ccc(C2=NN(C(=O)c3ccccc3)C(c3cccs3)C2)cc1 (stereo unspecified) | 79.4µM* | -21.6% | 28.2µM* | x | 33.9%
Cc1ccc2nc(N/N=C/c3ccco3)cc(C)c2c1 | 44.7µM* | u | u | -10.6% | -4.4%
C#CCOCCOCCOCCNc1nc(N2CCN(C(=O)[C@H](CCC(=O)O)n3cc(C(N)CC(C)C)nn3)CC2)nc(N2CCN(C(=O)[C@H](CCC(=O)O)n3cc(C(N)[C@H](C)CC)nn3)CC2)n1 (stereo partly specified) | 50.1µM* | 79.4µM* | -132.6%[59 µM] | 8.2% | 27.2%
O=S1(=O)c2ccccc2N(Cc2cccc(F)c2)c2ccccc21 | -2.1% | -12.7% | 10.4%[59 µM] | x | 25.3%
CC(C)N1C(=O)C(O)(c2c[nH]c3ccccc23)c2ccccc21 (stereo unspecified) | u | -20.5% | -40.3%[59 µM] | x | 15.5%
CN(C)S(=O)(=O)c1ccc(Cl)c(NC(=O)COC(=O)/C=C/c2ccco2)c1 | 56.2µM* | -19.6% | u | -19.9% | 14.3%
C=CCn1c(SCC(=O)NCCC2=CCCCC2)nc2ccc(Cl)cc2c1=O | -2.3% | 28.2µM* | 3.1%[59 µM] | 2.6% | u
Cc1ccc(C(C)C)c(OCC(=O)NN=C(CCl)CCl)c1 | 56.2µM* | x | x | u | x
O=C(CN1CCOCC1)Nc1ccc(Cl)c(Cl)c1 | -35.0% | 28.2µM* | 8.91µM* | 3.3% | u
Cc1ccc(NS(=O)(=O)c2ccc3[nH]c4c(c3c2)CCCCCC4)cc1Cl | -24.4% | u | -32.8%[59 µM] | x | 22.4%
CC(=O)c1cccc(NC(=S)Nc2ccc(F)cc2)c1 | 5.7% | -15.1% | 50.1µM* | -6.1% | 9.4%
CC(=O)Nc1ccc(SCC(=O)c2cc(C)n(-c3ccccc3)c2C)cc1 | 44.7µM* | -22.6% | u | -12.5% | 3.8%
SMILES | BAZ2B inh | JMJD2A Tudor | G9a block | L3MBTL1 inh | HP1b binding inh
Cn1ncc(Br)c1C(=O)NC(=S)N1CCN(c2ccccn2)CC1 | -8.9% | -13.0% | u | -6.5% | 35.3%
CCOC(=O)c1ccc(NC(=O)NCCOCCn2c(=O)oc3ccccc32)cc1 | -3.6% | -28.0% | -1.1%[59 µM] | x | 6.1%
c1ccc(-c2nc(NCc3ccco3)c3oc4ccccc4c3n2)cc1 | u | 89.1µM* | u | 4.1% | 8.7%
Cc1ccn(-c2ccc(NC(=O)c3cccs3)cc2)n1 | 2.6% | -10.3% | 70.8µM* | x | 6.9%
COc1ccc(N=C2NC(=O)S/C2=C\c2ccc(N(C)C)cc2)cc1 | -34.7% | -30.1% | -41.8%[59 µM] | -0.1% | -17.9%
COc1cc(C(=O)NNC(=S)NC(=O)c2ccc3c(c2)OCO3)cc(OC)c1OC | -3.7% | -23.1% | 12.6µM* | x | 1.4%
Cc1ccc(NC(=O)Cn2cc(C(F)(F)F)cc(Cl)c2=O)cc1Cl | -17.8% | -15.3% | -30.6% | 1.2%[11.4 µM] | 11.9%
COc1cccc(Sc2ccccc2CN(C)C)c1 | 4.8% | -28.9% | -8.4% | 4.6% | u
Nc1ccnc2c1ncn2[C@@H]1O[C@H](CO)[C@@H](O)[C@H]1O | x | x | 33.1%[59 µM] | x | x
CC(C)c1ccc(CNCCSc2nnnn2-c2ccccc2)cc1 | 8.7% | -9.4% | -5.4%[59 µM] | x | 46.1%
CCOC(=O)Cn1c2ccc(F)cc2c2nc(C)sc21 | 11.0% | -0.7% | -47.3% | x | 37.3%
CC(C)CN(C(=O)COC(=O)CNC(=O)c1ccccc1F)c1c(N)n(Cc2ccccc2)c(=O)[nH]c1=O | x | -2.9% | x | x | 71.8%
Cc1nnnn1/C(=C\c1ccccc1)C(=O)OCC(=O)Nc1cccc(S(=O)(=O)N(C)C)c1 | -1.6% | -23.4% | 9.9%[0.501 µM] | -3.0% | 30.0%
COc1ccc(C(=O)Nc2nc3c(s2)CCc2cc(OC)ccc2-3)cc1 | -22.0% | -27.9% | 6.31µM* | x | -11.6%
Cc1ccc(CNC(=O)CSCc2cccc(F)c2)cc1 | x | 50.1µM* | -21.7% | x | -6.5%
Cn1c(NCc2cc(Br)ccc2O)nc2ccccc21 | 31.4% | -9.3% | 16.6% | 25.7% | 29.6%
CCC(=NCc1ccc(Cl)c(Cl)c1)c1nc(-c2ccco2)oc1O | 12.6µM* | u | 44.7µM* | -28.4% | u
Cc1ccc(CCNC(c2ccc(F)cc2)c2nnc(-c3ccccc3Cl)o2)cc1 (stereo unspecified) | 76.0% | 60.3% | 150.8%[59 µM] | x | 99.2%
Cc1cccn2c(=O)c(C=O)c(Sc3ncccn3)nc12 | -18.1% | -16.1% | 39.8µM* | -0.2% | 28.6%
CC(C)c1ccc(NC2CCCN(C(=O)c3cccs3)C2)cc1 (stereo unspecified) | u | -32.2% | 50.1µM* | x | -9.0%
Cc1n[nH]c(=S)n1/N=C/c1ccccc1OCc1ccc(Cl)cc1 | 8.1% | 50.1µM* | u | 4.1% | 19.8%
N#CCN(CC#N)C(=O)C1c2ccccc2Oc2ccccc21 | -6.5% | 39.8µM* | x | x | 14.4%
CC1(C)CC(NNCCC#N)=CC(=[N+]2CCCC2)C1 | -27.2% | -14.3%[11.4 µM] | 39.8µM* | x | -4.9%
